Source: PubChem BioAssay AID1159580 (chemical genetic matrix, 2015)
Where “and” joins values, the source holds several entries; their conditions need not be identical. Equal entries are not always repeated. Among all 5,500 compounds or so, about 2,000 (36%) were called active. Roughly 18% stayed inconclusive and do not appear here. Cut-off read from the data, not from the text of the source: active = normalized growth mostly below about 0.91 (no sharp cut-off); inconclusive = no clear call, values can overlap the other calls; inactive = mostly above about 0.92. The list shows a part of the results.

Experiment: chemical genetic growth profiling, strain panel (AID 1159580);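 note: tested at 20 µM; growth read once vehicle control cultures reached saturation at 30 °C; 1 = growth at the plate median or of vehicle wells; lower values mean less growth of the strain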
Settings: S. cerevisiae deletion strains, growth OD

Measured: normalized growth

CC(C)NCC(O)c1ccc(O)c(O)c1 (stereo not given)
inactive: locus YAL013W, strain DEP1, active compounds read low 1.01 | locus YAL021C, strain ccr4, active compounds read low 0.994 | locus YAL026C, strain drs2, active compounds read low 0.994 | locus YAL030W, strain snc1, active compounds read low 0.996 | locus YAL040C, strain CLN3, active compounds read low 1 and 1.06 | locus YBL061C, strain skt5, active compounds read low 0.99 | locus YBR009C, strain hhf1, active compounds read low 0.995 | locus YBR021W, strain FUR4, active compounds read low 1.01 | locus YBR023C, strain chs3, active compounds read low 0.982 | locus YBR171W, strain sec66, active compounds read low 0.979 | locus YBR229C, strain ROT2, active compounds read low 1.02 | locus YBR231C, strain swc5, active compounds read low 0.997 | locus YBR279W, strain paf1, active compounds read low 0.973 | locus YCL011C, strain gbp2, active compounds read low 0.978 | locus YCL016C, strain dcc1, active compounds read low 0.951 | locus YCL029C, strain bik1, active compounds read low 1 | locus YCL061C, strain MRC1 (second series), active compounds read low 0.995 and 0.99 | locus YCL061C, strain MRC1, active compounds read low 0.985 | locus YCL069W, strain vba3, active compounds read low 1 | locus YCR088W, strain abp1, active compounds read low 0.99 | locus YDL005C, strain med2, active compounds read low 0.997 | locus YDL035C, strain GPR1, active compounds read low 1.02 | locus YDL040C, strain nat1, active compounds read low 1.01 | locus YDL074C, strain BRE1, active compounds read low 1.03 | locus YDL101C, strain DUN1, active compounds read low 1.01 | locus YDL185W, strain tfp1, active compounds read low 0.984 | locus YDL192W, strain arf1, active compounds read low 1 | locus YDR001C, strain nth1, active compounds read low 0.992 | locus YDR069C, strain doa4, active compounds read low 1.02 | locus YDR101C, strain arx1, active compounds read low 1.02 | locus YDR137W, strain rgp1, active compounds read low 1 | locus YDR150W, strain NUM1, active compounds read low 1.02 and 0.999 | locus YDR159W, strain sac3, active compounds read low 1.01 | locus YDR162C, strain NBP2, active compounds read low 1 | locus YDR195W, strain ref2 0.992 | locus YDR297W, strain sur2, active compounds read low 0.99 | locus YDR318W, strain mcm21, active compounds read low 0.996 | locus YDR334W, strain swr1, active compounds read low 0.982 | locus YDR335W, strain msn5, active compounds read low 0.992 | locus YDR363W, strain ESC2, active compounds read low 1.02 and 0.978 | locus YDR388W, active compounds read low 0.994 | locus YDR392W, strain spt3, active compounds read low 0.912 | locus YDR502C, strain sam2, active compounds read low 0.999 | locus YEL003W, strain gim4, active compounds read low 1.01 | locus YEL037C, strain rad23, active compounds read low 0.993 | locus YEL061C, strain CIN8 (second series), active compounds read low 0.994 | locus YEL061C, strain CIN8, active compounds read low 1.01 | locus YER002W, strain NOP16, active compounds read low 0.997 and 0.956 | locus YER015W, strain faa2, active compounds read low 0.995 | locus YER016W, strain bim1, active compounds read low 1.01 | locus YER110C, active compounds read low 0.997 | locus YER111C, strain swi4, active compounds read low 0.985 | locus YER155C, strain BEM2 (second series), active compounds read low 0.989 | locus YER155C, strain BEM2, active compounds read low 1.01 | locus YER167W, strain BCK2, active compounds read low 0.992 | locus YFR010W, strain ubp6, active compounds read low 0.992 | locus YGL078C, strain dbp3, active compounds read low 0.995 | locus YGL086W, strain mad1, active compounds read low 0.994 | locus YGL167C, strain pmr1, active compounds read low 0.989 | locus YGL173C, strain kem1, active compounds read low 0.999 | locus YGL227W, strain vid30, active compounds read low 0.99 | locus YGL240W, strain doc1, active compounds read low 0.982 | locus YGL248W, strain PDE1, active compounds read low 1.01 | locus YGL253W, strain hxk2, active compounds read low 0.999 | locus YGR078C, strain PAC10, active compounds read low 1.02 and 0.98 | locus YGR135W, strain pre9, active compounds read low 0.993 | locus YGR229C, strain SMI1, active compounds read low 1.01 | locus YGR252W, strain gcn5, active compounds read low 0.936 | locus YHR013C, strain ard1, active compounds read low 0.976 | locus YHR027C, strain rpn1, active compounds read low 0.997 | locus YHR030C, strain SLT2, active compounds read low 1.01 and 0.977 | locus YHR079C, strain IRE1 (second series), active compounds read low 1 | locus YHR079C, strain IRE1, active compounds read low 0.993 | locus YHR094C, strain hxt1, active compounds read low 0.987 | locus YHR129C, strain ARP1, active compounds read low 1.01 | locus YHR142W, strain chs7, active compounds read low 0.965 | locus YHR200W, strain rpn10, active compounds read low 1 | locus YIL066C, strain RNR3, active compounds read low 1.01 | locus YIL073C, strain SPO22, active compounds read low 1.05 | locus YIL125W, strain kgd1, active compounds read low 0.99 | locus YIR030C, strain dcg1, active compounds read low 1.01 | locus YJL092W, strain hpr5, active compounds read low 0.985 | locus YJL095W, strain BCK1 (second series), active compounds read low 0.995 | locus YJL095W, strain BCK1, active compounds read low 1.03 and 0.991 | locus YJL115W, strain asf1, active compounds read low 0.995 | locus YJL129C, strain trk1, active compounds read low 0.979 | locus YJL134W, strain LCB3, active compounds read low 1.02 | locus YJL154C, strain vps35, active compounds read low 0.995 | locus YJL164C, strain tpk1, active compounds read low 0.998 | locus YJL166W, strain qcr8, active compounds read low 0.972 | locus YJL168C, strain set2, active compounds read low 0.984 | locus YJL187C, strain SWE1 (second series), active compounds read low 1.01 | locus YJL187C, strain SWE1, active compounds read low 1 | locus YJR043C, strain POL32, active compounds read low 1.01 | locus YJR066W, strain TOR1, active compounds read low 0.944
